# In the supplement of paper PMC6555819:
# Test system: VDR:RXRa (NR concentration 270 nM, RXRa partner concentration 90 nM)
# Assay: PBM binding z-score (relative to random genomic background probes); higher = stronger binding; sequences stand for … in GC…GCGATTGACAGCGTAGAATGAAGG
# Description: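 Protein-binding microarray (Agilent 4x180K custom design, double-stranded 60-nt probes: 5' GC cap, 34-nt variable region, 24-nt constant primer region; full probe sequence given). Purified or IVT nuclear receptor:RXRα heterodimers (3:1 NR:RXRα, mostly 270:90 nM) or homodimers were incubated for 1 h in PBS with 2% milk and no ligand, then detected with Alexa488 antibodies. Fluorescence from o1-orientation probes (~5 replicates averaged) was converted to z-scores against 500 random hg19 background probes. Variable regions are seed direct-repeat (DR0–DR5) sites, all their single-nucleotide variants and half-site ablations.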
row,Sequence,PBM binding z-score
1,TCGTATAGGTAAATGCTAGGTGAAAGTCCGATCT,0.443
2,GTGACTGGGGCATCAGCAGGTTACCATAACTTAA,0.163
3,CAAACTAGGTCACGAAAGGTCATAGTCGAATGAC,6.92
4,AGTCAAAGTTCATCCAGGTAACGTAAGATATGCT,5.39
5,TCTGCTAGGTCAGTTGGTCAGCTACCGAGCTGCC,0.106
6,CCGAGTAGGTTATAGGGCATTCAGGCAACGGTGA,0.402
7,CTAACGAGGGCATGAGTTGATAGCAAATGCCGAT,1.4
8,GGAACGAGGGCAAGATGATAGCAGAGTTTGATGG,0.221
9,GCTGCTAGGTCAGGTTGGTCAGCTGACGGGTACG,0.533
10,CCTGCTGGGCCATTCAGAGGTCATTGATCATATG,4.03
11,ATCGCAAGGTCGAAGGTGAGTATACCCACCCGAA,1.8
12,TTACCAAGGTGAAAAGTCGTTGATGCACGCCTTG,0.0875
13,ATCGAAAGGTCGACGAGATGAGTATACACCGTTT,2.46
14,ACGTACGGGTCAACGAGGTTATAGCACGCGTATA,7.49
15,GCTTACGGGTCATAGGTTATAGCATGAATAGAAT,3.91
16,AGTCAAAGCTCAGGACGAGGTAACGTAAAGCACG,-0.317
17,CCTACTGGGCCATCAGGTCATAGATATCAACGTT,1.25
18,GATACAGGGTCAAGGCCAGAGTCCGCGTATTGAT,4.32
19,CGTCAAAGTTCAACTAGGGTAACGTAAAGCACGC,5.28
20,CTCGAAAGGTCGGTTGAGGTGAGTAGACGGATAA,1.99

row,Sequence,PBM binding z-score
1,CGTCCAAGGTCAGAGAGGTCAGTTAATGCCGAGT,7.74
2,CCTGCTAGGGCAATGGTCAGCTAAAGCAGCTCGC,-0.874
3,CTACCAAGGTGGACAAGGTCGTTGATTACTATTC,3
4,CGAACTAGGTCATTGACAGGACGGTGAATAGTAA,1.62
5,CCTTACGGGTCACCGACAGGTTATAGCATTTGGA,4.44
6,TCAAACAGGTGAAGGTAACTCAGGTACGCAGTCG,1.13
7,CGAACGAGGGCATGCGTTGATAGCAAATGCCGAT,0.672
8,CAAACTAGGTCACCGGATGGTCAAAGTCCGCATG,2.78
9,CCGACTGGGGCAGTAAGGTTACCATACCATCCGG,0.907
10,TAGCCTAGGTCATGCGGGCCAGTACAGTGTCGGC,2.83
11,TTACCAAGGTGAGCTGACGTCGTTGATCCAACTC,-0.477
12,CCGACTGGGGCATAAAGGTTACCATACCATCCGG,1.4
13,CGAACGAGGGGATGAGTTGATAGCAAATGCCGAT,-0.189
14,CTACCAAGGTGAACAATGTCGTTGATTACTATTC,1.37
15,AATACAGGGTCATGGTAGGCCAGAGTACGCACAG,4.95
16,CCTTACGGGTCACTGCCAGGTTATAGCATTTGGA,3.73
17,TCTCGGAGGACACGAAAGGTCGGAGCTCGACATC,1.08
18,GCTTACGCGTCAAAGGTTATAGCATGAATAGAAT,1.12
19,ATCGAAAGGTCGAGGTCAGTATAGAGAAAGGGAA,4.49
20,AGTCAAAGTTCATCTAGGGAACGTAAGATATGCT,4.73
